Test results from PubChem BioAssay (Tox21).
Unmarked numbers belong to inactive results. Where a call stands in place of a potency, no number is given. Calls of active or inactive are those of the source. The call rests on the fitted dose curve; in most records, active means well fitted curve in the direction sought with a large enough effect in the repeat runs; inconclusive means weak or mixed curves; inactive means flat fitted curve, though single readings scatter.

Test: qHTS assay to test for compound auto fluorescence at 590 nm (red) in HEK293 cells (AID 720679)
Settings: red autofluorescence 540/590 nm; series mostly up to 91.3 µM
Method in brief: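 Using HEK293 cells at 2,000 per well, the screen added 23 nL of each compound after cell attachment and incubated overnight (37C, 5% CO2). The plate reader then captured red-label fluorescence, Ex/Em 540/590nm.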

Row | Compound | Potency | fluorescence, % of fluorescent control
1 | CCN(CC)c1ccc(N)cc1 | inactive | –
2 | CCN=C1C=CC(=C(c2ccc(N(CC)CC)cc2)c2ccc(N(CC)CC)cc2)c2ccccc21 | inactive | –
3 | S=C(SSSSSSC(=S)N1CCCCC1)N1CCCCC1 | – | 0.199% [at 18.6 µM]
4 | Cc1cc2c(C(C)C)c(O)c(O)c(C=O)c2c(O)c1-c1c(C)cc2c(C(C)C)c(O)c(O)c(C=O)c2c1O | inactive | –
5 | NC(=O)C(=O)N/N=C/c1ccc([N+](=O)[O-])o1 | inactive | –
6 | Cc1c(-c2ccc(O)cc2)n(Cc2ccc(OCCN3CCCCCC3)cc2)c2ccc(O)cc12 | inactive | –
7 | O=Nc1ccc(NO)cc1 | inactive | –
8 | CCCCCCC(C)OC(=O)COc1nc(F)c(Cl)c(N)c1Cl (configuration not stated) | inactive | –
9 | c1cc2c3c(c1)ccc1cccc(c13)C2 | inactive | –
10 | CN1[C@@H]2CC[C@H]1CC(OC(=O)C(CO)c1ccccc1)C2 (some centres not stated) | inactive | –
11 | O=C1C=CC(=O)N1c1ccccc1 | inactive | –
12 | NCCCCCCNCCCCCCN | inactive | –
13 | CC1=C(/C=C/C(C)=C/C=C/C(C)=C\C=O)C(C)(C)CCC1 | inactive | –
14 | Cc1cccc(C)c1NC(=O)CN1CCN(CCCC(c2ccc(F)cc2)c2ccc(F)cc2)CC1 | – | 0.0665% [at 18.6 µM]
15 | C=CC(=O)OCCOCC(CC)(COCCOC(=O)C=C)COCCOC(=O)C=C | inactive | –
16 | CC(=O)Nc1ccc(O)cc1 | inactive | –
17 | C[C@]12CC[C@H]3C(=CCc4cc(O)ccc43)[C@@H]1CCC2=O | inactive | –
18 | COc1cc(C(=O)NS(=O)(=O)c2ccccc2C)ccc1Cc1cn(C)c2ccc(NC(=O)OC3CCCC3)cc12 | inactive | –
19 | Cc1c(C)n(Cc2ccccc2)c2ccc(C(=O)OCCN(C)C)cc12 | inactive | –

Row | Compound | Potency | fluorescence, % of fluorescent control
20 | CN(C)c1ccc(N=Nc2ccccc2C(=O)O)cc1 | inactive | –
21 | Cc1cc(Nc2ccc(O)cc2)ccc1N | inactive | –
22 | CC(NCCC(c1ccccc1)c1ccccc1)c1ccccc1 (configuration not stated) | inactive | –
23 | SCCCCCCCCS | inactive | –
24 | CC(C)(C)c1cc(/C=C2\SC(=N)NC2=O)cc(C(C)(C)C)c1O | inactive | –
25 | Oc1ccc(-c2ccc(O)cc2)cc1 | inactive | –
26 | CC(CN(C)C)CN1c2ccccc2CCc2ccccc21 (configuration not stated) | – | -0.076% [at 18.6 µM]
27 | CN(C)CCCN1c2ccccc2CCc2ccccc21 | inactive | –
28 | CN1[C@@H]2CC[C@@H]1CC(OC(=O)C(CO)c1ccccc1)C2 (some centres not stated) | inactive | –
29 | CC(=O)OC(OC(C)=O)c1ccc([N+](=O)[O-])o1 | inactive | –
30 | CCN(CC)CCCN(c1ccccc1)C1Cc2ccccc2C1 | inactive | –
31 | CNCC[C@H](Oc1cccc2ccccc12)c1cccs1 | inactive | –
32 | CSc1ccc2c(c1)N(CCC1CCCCN1C)c1ccccc1S2 (configuration not stated) | inactive | –
33 | Clc1ccc(C(Cn2ccnc2)OCc2ccsc2Cl)c(Cl)c1 (configuration not stated) | inactive | –
34 | C=C(c1ccc(C(=O)O)cc1)c1cc2c(cc1C)C(C)(C)CCC2(C)C | inactive | –
35 | CCCCOc1ccc(C(=O)CCN2CCCCC2)cc1 | – | -0.0275% [at 18.6 µM]
36 | CN1CCN(C2Cc3ccccc3Sc3ccc(Cl)cc32)CC1 (configuration not stated) | inactive | –
37 | CCO[Si](CCCSSSSCCC[Si](OCC)(OCC)OCC)(OCC)OCC | inactive | –
